# Several values for one entry are separate records, joined by “and”; a condition that tells them apart may be missing. Equal values may be shown once. Inconclusive results are not listed. Entries that show only a call come without a potency. Activity calls are given as the source filed them. The call rests on the fitted dose curve; in most records, active means well fitted cell-killing curve with a large enough effect; inconclusive means small, poorly fitted or top-dose-only effect; inactive means flat fitted curve, though single readings scatter.
# Assay: qHTS of pediatric cancer cell lines to identify multiple opportunities for drug repurposing: Primary screen for BT-37 cells (AID 1347094)
# Conditions: BT-37 viability, CellTiter-Glo luminescence, 48 h; series mostly up to 57.3 µM
# Source text: Drug repurposing or repositioning has been offered as a strategy for drug development in oncology programs. This approach has special potential for childhood cancers and other rare or orphan diseases, where the expected return on new drug development has been a disincentive to pharmaceuticals. […] In this project we exploit the poly-pharmacology of drugs to discover new indications via phenotypic screening of a panel of 19 well-characterized cell lines derived from solid tumors seen in children and adolescents. The goal is to identify approved drugs with previously unrecognized anticancer properties that has the potential to reveal new mechanisms and biological processes involved in carcinogenesis or drug resistance. We employed a titration-based paradigm (quantitative high-throughput screening or qHTS), where all compounds were tested at multiple concentrations for their effect on cell viability. Concentration-response curves (CRCs) were derived directly from the primary screen, and both potency and efficacy values were used to identify compounds with robust bioactivity profiles. We screened the NIH Chemical Genomics Center (NCGC) Pharmaceutical Collection (NPC) and Mechanism Interrogation Plate (MIPE) small molecule collections of approved and investigational compounds against these cell lines; and measured metabolically active cells after 48 hours of compound treatment as a proxy for cell viability. […] Assay Submitter: Nathalia J. Martinez, National Center for Advancing Translational Sciences, National Institutes of Health, Rockville, MD, USA; email: natalia.martinez@nih.gov Shen, M et al. Quantitative high-throughput phenotypic screening of pediatric cancer cell lines identifies multiple opportunities for drug repurposing. Oncotarget 2017 Dec 19;9(4):4758-4772. PMID 29435139.
# The cells were obtained from University of North Carolina (UNC), Pediatric Preclinical Testing Program (PPT), and Coriell Institute (CI). qHTS cell viability assay: Cells were assayed in growth media at a density of 500-1,000 cells/well. Five microliters of cells were dispensed into 1,536-well, white, solid-bottom, TC-treated plates (Greiner Bio One) using a multidrop dispenser and incubated at 37 degrees C, 5% CO2, under a humidified atmosphere for 5 hours. Twenty-three nanoliters of compounds and controls (neutral control DMSO or positive control bortezomib at final concentration of 2.3 µM) were subsequently transferred by Kalypsys pintool. For primary screens, the MIPE collection was tested at 11-point dilutions (final concentrations range from 0.78 nM to 46 µM) and the NPC collection at 8-point dilutions (final concentrations range from 0.59 nM to 46 µM). Compounds tested in follow-up screens were assayed at 11-point dilutions. Cells were incubated for 48 hours, followed by addition of 3 µL of CellTiter-Glo (Promega). After a 15 min incubation at room temperature, samples were analyzed for luminescence intensity using a ViewLux High-throughput CCD imager equipped with clear filters.
# Potency means the concentration at half of the fitted maximal effect.
row,SMILES,Potency
1,O=C(O)C1CCCN(CCC=C(c2ccccc2)c2ccccc2)C1 (stereo not given),inactive
2,CCn1cc(C(=O)O)c(=O)c2cc(F)c(N3CCN(C)CC3)cc21,inactive
3,CCN[C@H]1C[C@H](C)S(=O)(=O)c2sc(S(N)(=O)=O)cc21,inactive
4,O=C(NCC1CN(c2ccc(N3CCOCC3=O)cc2)C(=O)O1)c1ccc(Cl)s1 (stereo not given),inactive
5,CCC(=O)O[C@]1(C(=O)CCl)[C@@H](C)C[C@H]2[C@@H]3CCC4=CC(=O)C=C[C@]4(C)[C@@]3(F)[C@@H](O)C[C@@]21C,inactive
6,CC(C)(C)C(=O)OCOP(=O)(COCCn1cnc2c(N)ncnc21)OCOC(=O)C(C)(C)C,3.47 µM (active) and 10.9 µM (active)
7,CNC(=O)c1cc(Oc2ccc(NC(=O)Nc3ccc(Cl)c(C(F)(F)F)c3)cc2)ccn1,21.7 µM (active)
8,CC(C)C[C@H](NC(=O)[C@H](CCc1ccccc1)NC(=O)CN1CCOCC1)C(=O)N[C@@H](Cc1ccccc1)C(=O)N[C@@H](CC(C)C)C(=O)[C@@]1(C)CO1,174 nM (active) and 306 nM (active)
9,Cc1ccnc2c1NC(=O)c1cccnc1N2C1CC1,inactive
10,Cn1c(=O)c2c(ncn2CC(O)CO)n(C)c1=O (stereo not given),inactive
11,COc1cccc(N(C)C(=S)Oc2ccc3c(c2)CCCC3)n1,inactive
12,COC(=O)Nc1nc2ccc(C(=O)c3ccccc3)cc2[nH]1,347 nM (active) and 2.43 µM (active)
13,CS(=O)(=O)c1ccc([C@@H](O)[C@@H](CO)NC(=O)C(Cl)Cl)cc1,inactive
14,NCCCC(O)(P(=O)(O)O)P(=O)(O)O,inactive
15,O=C(O)c1cc(=O)[nH]c(=O)[nH]1,inactive
16,CC1=CC(=O)c2ccccc2C1=O,inactive
17,COc1cc(NCc2ccc3nc(N)nc(N)c3c2C)cc(OC)c1OC,1.53 µM (active) and 69.2 nM (active)
18,CN1CCN(c2c(F)cc3c(=O)c(C(=O)O)cn4c3c2OCN4C)CC1,inactive
19,COc1cc2ncnc(Nc3cccc(Cl)c3)c2cc1OC,21.7 µM (active)
20,Cc1ncc([N+](=O)[O-])n1CCO,inactive

row,SMILES,Potency
1,CCn1cc(C(=O)O)c(=O)c2cc(F)c(N3CCNCC3)nc21,inactive
2,NC(=O)N1c2ccccc2CC(=O)c2ccccc21,inactive
3,NC1(c2ccc(-c3nc4ccn5c(=O)[nH]nc5c4cc3-c3ccccc3)cc2)CCC1,6.85 µM (active)
4,O=C(N[C@H](CO)[C@H](O)c1ccc([N+](=O)[O-])cc1)C(Cl)Cl,inactive
5,OCc1ccc(-c2nn(Cc3ccccc3)c3ccccc23)o1,inactive
6,NC(=O)c1cccnc1,inactive
7,N[C@@H](C(=O)N[C@@H]1C(=O)N2C(C(=O)O)=C(Cl)CS[C@H]12)c1ccccc1,inactive
8,C[C@@H]1CN(c2c(F)c(N)c3c(=O)c(C(=O)O)cn(C4CC4)c3c2F)C[C@H](C)N1,inactive
9,CNC1CCCN(c2c(F)cc3c(=O)c(C(=O)O)cn(C4CC4)c3c2OC)C1 (stereo not given),inactive
10,COc1ccc2c(c1)c(CC(=O)OCC(=O)O)c(C)n2C(=O)c1ccc(Cl)cc1,inactive
11,C[C@@H](NCCCc1cccc(C(F)(F)F)c1)c1cccc2ccccc12,inactive
12,CN(C)c1ccc(C(=C2C=CC(=[N+](C)C)C=C2)c2ccc(N(C)C)cc2)cc1,1.23 µM (active) and 685 nM (active)
13,Nc1nc(=S)c2[nH]cnc2[nH]1,2.46 µM (active) and 1.93 µM (active)
14,COc1cc([C@@H]2c3cc4c(cc3[C@H](O)[C@H]3COC(=O)[C@H]23)OCO4)cc(OC)c1OC,69.2 nM (active) and 1 nM (active)
15,C1CCC(C(CC2CCCCN2)C2CCCCC2)CC1 (stereo not given),34.7 µM (active) and 30.6 µM (active)
16,NC(=O)c1cccc(N)c1,inactive
17,CC1CC2C3CCC4=CC(=O)C=C[C@]4(C)[C@@]3(F)[C@@H](O)C[C@]2(C)[C@@]1(O)C(=O)CO (stereo not given in full),inactive
18,C[C@@H](CN1CC(=O)NC(=O)C1)N1CC(=O)NC(=O)C1,6.85 µM (active)
19,COc1nc(N)nc2c1ncn2[C@@H]1O[C@H](CO)[C@@H](O)[C@@H]1O,inactive
20,O=P(O)(O)C(O)(Cc1cccnc1)P(=O)(O)O,inactive

# From PubChem BioAssay (NCATS)
